Anthrax LF inh2 – blocks Bacillus anthracis lethal factor protease; P15917; multiplex microsphere protease cleavage assay, LF; inhibition, % at 10 µM; 360,000 tested, 0.12% active; AID 588501; further: plate controls were buffer without enzyme for full effect and enzyme alone for no effect
BoNT-F LC inh – BoNT F light chain protease inhibition; Multiplex microsphere protease cleavage assay, flow cytometry; inhibition, % at 10 µM; 360,000 tested, 0.22% active; in the data active means inhibition above about 35%, passing the limit was not always enough; inconclusive means no clear call, values can overlap the other calls; further: plate controls were buffer without enzyme for full effect and enzyme alone for no effect
BoNT A protease – BoNT A light chain protease inhibition; inhibition, % at 10 µM; 360,000 tested, 0.17% active; multiplex microsphere protease substrate cleavage, flow cytometry; AID 588499; further: plate controls were buffer without enzyme for full effect and enzyme alone for no effect
Bead autofluor – flagged as autofluorescent in microsphere protease counterscreen. compound autofluorescence counterscreen, microsphere flow cytometry; active compounds read high. AID 624483. 360,000 tested, 3.1% active. fluorescence intensity (concentration not given with the values); in the data active means fluorescence intensity above about 16000; inconclusive means no clear call, values can overlap the other calls
TcdB GH inh – inhibitors of Clostridioides difficile toxin B glycohydrolase | P18177 | TcdB glycohydrolase enzymatic assay, plate reader | inhibition, % at 9.99 µM | 350,000 tested, 0.24% active; in the data active means inhibition above about 10%
Starred values were filed as active, the others as inactive; ? = inconclusive; nt = no result shown. This is one part of a sample in which hits are shown more often than they occur. Unless noted, no stated cut-off is given here; in the data, active means inhibition above about 30%; inconclusive means no clear call, values can overlap the other calls; inactive means below that.

SMILES	Anthrax LF inh2	BoNT-F LC inh	BoNT A protease	Bead autofluor	TcdB GH inh
CCCCn1c(-c2ccoc2C)n[nH]c1=S	-2	-2	-1	23012*	nt
CCN(CC)C1=NC(=[N+](CC)CC)c2ccccc21	-9	17	14	17474*	nt
Cc1cc(Cl)ccc1NC(=O)COC(=O)c1cc([N+](=O)[O-])ccc1N1CCOCC1	-44	-287	-187	49183*	6
C[C@@H]1CN([C@@H](C)CO)S(=O)(=O)c2ccc(-c3cccnc3)cc2O[C@H]1CN(C)C(=O)C1CCCCC1	nt	nt	nt	nt	1
CCCCn1nnnc1NCc1ccc(C)cc1	-5	-37	1	4277	1
COc1ccc(Cn2c(SCc3ccc(C)cc3)nc3cc(OC)c(OC)cc3c2=N)cc1Cl	-2	-4	-1	16606*	nt
c1coc(CN(Cc2ccco2)c2ncnc3c2oc2ccccc23)c1	-3	-1	1	19845*	nt
O=C(O)c1cccc(-n2sc3ccccc3c2=O)c1	1	-7	27	5075	-2
O=C(O)COn1c(-c2ccc(Cl)cc2)nc2ccc(Cl)cc21	-2	-4	0	2456	10*
CN(C)C(=O)C[C@H]1CC[C@H]2[C@@H](COC[C@H](O)CN2CC2CC2)O1	nt	nt	nt	nt	-2
CCCN(C)C[C@@H]1Oc2cc(C#Cc3cccc(OC)c3)ccc2S(=O)(=O)N([C@@H](C)CO)C[C@@H]1C	nt	nt	nt	nt	-1
CCC(=O)NC[C@@H]1[C@@H](c2ccc(C3=CCCC3)cc2)[C@@H](CO)N1CC1CCCC1	nt	nt	nt	nt	0
CC(C(=O)N1CCCCCC1)N(c1ccc(Cl)cc1)S(C)(=O)=O (stereo unspecified)	-2	22	0	3793	2
CCN1C(=O)c2cccc3c(NS(=O)(=O)c4ccc(NC(C)=O)cc4)ccc1c23	?	6	?	?	nt
CCCOc1ccc(C2C(=O)N(C3CCCCC3)CC(=O)N2C2CC2)cc1OC (stereo unspecified)	-2	-3	-2	20615*	nt
CC(=O)Nc1ccc(NC(=O)C(F)(F)F)cc1	-1	-1	?	22771*	nt
Cn1c(SCc2ccc(Cl)cc2Cl)nc(C(F)(F)F)cc1=O	-4	-1	1	10747	nt
COc1ccc(NC(=O)Nc2ccc3c(c2)C(=O)N([C@@H](C)CO)C[C@H](C)[C@@H](CN(C)C(=O)Nc2ccccc2)OCCCC[C@H](C)O3)cc1	nt	nt	nt	nt	0
CCOc1ccc(/C=C/c2[nH]c(=O)[nH]c(=O)c2[N+](=O)[O-])cc1	3	-11	-3	3812	-4
CC(C)CCNC(=O)c1ccc2c(c1)ncn2C1CCCCC1	2	5	3	19635*	nt
Cc1cc(=O)oc2cc(OCC(=O)NCc3cccnc3)ccc12	-3	-6	-2	23262*	nt
Cc1ccc2c(c1)N(CCC(=O)NCc1ccco1)C(=O)CO2	-1	-5	-2	22695*	nt
COc1ccc(C(=O)Nc2cc([N+](=O)[O-])ccc2N2CCN(C)CC2)cc1	-4	0	2	19500*	nt
Cc1cc(C)n(-c2ccn(Cc3ccc(Cl)cc3Cl)c(=O)n2)n1	-1	-4	-2	23685*	nt
CCC(NS(=O)(=O)c1ccc(C)cc1)C(=O)O (stereo unspecified)	-1	1	1	21879*	nt
SMILES	Anthrax LF inh2	BoNT-F LC inh	BoNT A protease	Bead autofluor	TcdB GH inh
CCNC(=O)[C@@H]1[C@@H](CO)[C@@H]2Cn3c(ccc(/C=C/c4ccccc4)c3=O)[C@@H]2N1C(=O)C1CC1	nt	nt	nt	nt	1
CC1=C(C(=O)N2CCOCC2)C(c2ccccc2F)C2=C(CC(C)(C)CC2=O)N1 (stereo unspecified)	-3	2	2	19197*	nt
CC(C)C#Cc1ccc2c(c1)O[C@H](CN(C)C(=O)c1cccc(F)c1)[C@H](C)CN([C@H](C)CO)S2(=O)=O	nt	nt	nt	nt	-4
CC(=O)Nc1ccc(C(=O)/C=C/c2ccco2)cc1	-6	-17	1	2568	nt
CC(C)(C)C1CCC2(CC1)C(C#N)=C(SCC(=O)NC1CCCCC1)NC(=O)C2C#N (stereo unspecified)	-2	0	-1	7931	nt
COc1ccc2nc(NC(=O)CCN3C(=O)c4ccccc4C3=O)sc2c1	0	-3	?	16754*	nt
CNC(=O)CSc1nnc(-c2ccncc2)n1Cc1ccccc1	-2	1	0	16183*	nt
O=C(Nc1ccccc1-c1ccccc1NC(=O)c1ccco1)c1ccco1	0	1	0	3324	nt
CS(=O)(=O)Nc1ccc2c(c1)[C@@H]1C[C@@H](CC(=O)NCC(F)(F)F)O[C@@H](CO)[C@@H]1O2	nt	nt	nt	nt	-7
Cc1cc(NC(=O)c2ccccc2)sc1C	-2	2	0	2771	nt
CN(C)c1ccc(/C=N/NC(=O)c2nnn(-c3nonc3N)c2COc2ccc(F)cc2)cc1	32*	27	3	3819	0
O=C(Nc1cccc(F)c1)N1CC(=O)N2[C@H](CO)[C@H](c3ccc(-c4cccc(F)c4)cc3)[C@@H]2C1	nt	nt	nt	nt	0
O=c1cc(-c2ccccc2)[nH]n1-c1ccccc1	-9	2	0	3612	-1
CC(C)(C)NC(=O)c1ccnc(C(C)(C)C)c1	-19	20	18	17617*	nt
CCCNC(=O)C[C@@H]1CC[C@H]2[C@H](COc3ccc(NC(=O)NCC)cc3C(=O)N2C)O1	nt	nt	nt	nt	0
COc1ccc(CCn2c(O)c(C=NCc3ccc4c(c3)OCO4)c(=O)[nH]c2=O)cc1OC	12	0	-1	9798	nt
Nc1cc(=O)nc(SCC(=O)N(C2CCCCC2)C2CCCCC2)n1-c1ccccc1	1	-3	?	16646*	-2
COC(=O)c1ccc(NS(=O)(=O)c2cccc3cccnc23)cc1	0	8	4	18372*	nt
O=C(Nc1ccc2c(c1)OCO2)c1cccc(S(=O)(=O)N2CCCC2)c1	-7	0	2	21861*	-8
CCOC(=O)Cc1csc(NC(=O)COc2ccc(C)cc2)n1	0	-4	-1	4062	1
O=C(O)C[C@H]1C[C@@H]2c3cc(NS(=O)(=O)c4ccccc4)ccc3O[C@@H]2[C@@H](CO)O1	nt	nt	nt	nt	0
O=C(NCCCN1CCCC1=O)c1cccc(S(=O)(=O)Nc2ccccc2Cl)c1	-4	-3	-1	6044	-1
O=C(Nc1ccc2c(c1)oc1ccccc12)c1ccncc1	-3	-4	-1	16791*	nt
CC(C)(C)OC(=O)N1CCC(C(=O)N2CCC[C@H]2C(=O)O)CC1	0	6	3	20337*	nt
CCCCOC(=O)c1ccc(NS(=O)(=O)c2cc(-c3nnnn3CC)ccc2OC)cc1	-2	4	1	3245	nt
COc1ccc2oc(C(=O)OC(C)C(=O)N(C)c3ccccc3)c(C)c2c1 (stereo unspecified)	?	?	-5	5191	0
